Screens (PubChem BioAssay)
PKM2 activator – qHTS Assay for Activators of Human Muscle isoform 2 Pyruvate Kinase | 0.34% of 260,000 active | Pyruvate kinase PKM (Homo sapiens), P14618 | purified PKM2, Kinase-Glo ATP luminescence, activation; response scale: 0% is enzyme alone, no compound | Potency, µM (top dose mostly 57.5 µM), inactives show top-dose activation, most hits filed as activators; also: potency is read from the fitted curve at half-maximal effect; nearly all actives have a fitted effect of over 55% in size
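hPK-M2, >95% pure; 0.1 mM ADP / 0.5 mM PEP final; imidazole pH7.2 buffer w/ 7 mM MgCl2, 50 mM KCl; 1 h RT; Kinase-Glo lum. Intermediate enzyme activity for dual inhibitor/activator qHTS.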
RORg inh – qHTS for inhibitors of ROR gamma transcriptional activity. Nuclear receptor ROR-gamma (Mus musculus), P51450. Drosophila S2 Gal4-RORgamma UAS-luciferase reporter, 20 h. Potency, µM (titrated, usually from 53.6 µM), for the others: at the top dose activity change, negative = inhibition, most hits filed as inhibitors. 5.4% of 310,000 active. AID 2551, 2010; also: potency is read from the fitted curve at half-maximal effect; nearly all actives have a fitted effect of over 60% in size
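Stably transfected Drosophila Schneider cells are the test system, with ROR gamma fused to Gal4 and luciferase under UAS control; luminescence is read after 20 hr of 700 uM copper sulfate induction at ambient temperature.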
CtBP-E1A blk – qHTS Assay for Inhibitors of the CtBP/E1A Interaction; CtBP / adenovirus E1A interaction (AlphaScreen); AlphaScreen GST-E1A/His-CtBP binding, 1536-well; active compounds read low; activity change, % (test concentration not listed); 0.49% of 340,000 active; AID 651724, 2012; in the data active = activity change below about -65%; inconclusive = mostly about -30% to -63%
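Protein mix (5X: 125 nM each GST-E1A, His-CtBP) was incubated with pinned compound 2 h at 37 deg C in dark, in 50 mM Tris pH 8.0 buffer with 300 mM NaCl. Glutathione donor and nickel acceptor beads followed; AlphaScreen signal read after 1 h.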
Gal4-VP16 FLuc – VP16 counterscreen qHTS for inhibitors of ROR gamma transcriptional activity; Drosophila S2 Gal4-VP16 UAS-luciferase, luminescence, 20 h; Potency, µM (highest dose often 53.6 µM), for inactives: at the top dose activity, negative = inhibition, actives largely listed as inhibitors; 3.5% of 310,000 active; AID 2546, 2010;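 also: Gal4-VP16 expression switched on by copper sulfate through the metallothionein promoter; potency is read from the fitted curve at half-maximal effect; nearly all actives have a fitted effect of over 50% in size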
Six1-Eya2 inh – qHTS Assay for Inhibitors of the Six1/Eya2 Interaction; Homeobox protein SIX1 (Homo sapiens) + Protein phosphatase EYA2 (Homo sapiens), …; AlphaScreen GST-Six1/His-Eya2 binding, biochemical; active compounds read low; activity change, % (test concentration not listed); 0.56% of 360,000 active; in the data active = activity change below about -65%; inconclusive = mostly about -30% to -63%
Target sequence (O00167 whole entry, looked up): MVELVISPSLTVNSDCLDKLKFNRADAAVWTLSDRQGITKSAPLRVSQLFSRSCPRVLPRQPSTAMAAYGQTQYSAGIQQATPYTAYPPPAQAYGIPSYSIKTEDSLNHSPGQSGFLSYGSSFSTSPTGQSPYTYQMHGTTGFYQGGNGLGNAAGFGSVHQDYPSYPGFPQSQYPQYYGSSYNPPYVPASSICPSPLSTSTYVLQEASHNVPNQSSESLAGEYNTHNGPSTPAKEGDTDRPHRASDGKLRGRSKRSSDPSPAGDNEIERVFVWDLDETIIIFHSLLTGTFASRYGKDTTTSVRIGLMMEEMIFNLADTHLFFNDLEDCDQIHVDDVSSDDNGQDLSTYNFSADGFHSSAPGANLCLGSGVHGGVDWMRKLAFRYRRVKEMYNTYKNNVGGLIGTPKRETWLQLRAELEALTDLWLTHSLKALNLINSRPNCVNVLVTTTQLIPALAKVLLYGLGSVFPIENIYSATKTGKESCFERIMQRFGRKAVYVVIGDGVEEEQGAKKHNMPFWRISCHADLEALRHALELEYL
Target sequence (Q15475 whole entry, looked up): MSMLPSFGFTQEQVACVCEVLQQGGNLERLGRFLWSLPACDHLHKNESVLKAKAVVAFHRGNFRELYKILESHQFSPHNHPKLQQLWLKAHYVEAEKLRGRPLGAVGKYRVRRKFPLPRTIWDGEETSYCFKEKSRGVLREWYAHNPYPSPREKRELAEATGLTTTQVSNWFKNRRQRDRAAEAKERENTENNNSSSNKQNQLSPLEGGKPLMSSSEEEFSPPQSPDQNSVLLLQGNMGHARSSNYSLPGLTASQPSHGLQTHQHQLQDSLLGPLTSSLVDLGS
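AlphaScreen with GST-Six1 and His-Eya2 (5X mix: 250 nM and 500 nM), glutathione donor and nickel acceptor beads; buffer 50 mM Tris pH 8.0, 300 mM NaCl, 1 mM TCEP; 1 h at 37 C in the dark.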
An asterisk follows results filed as active; ? = inconclusive; nt = no result shown; [ ] = another dose, or the depositor's remark. The list is not random: actives were taken first. Their share in the collection is about 5.6%. Unless noted, calls follow the shape of the dose curve; as a rule, active = well fitted curve in the direction sought with a large enough effect; inconclusive = small, poorly fitted or top-dose-only effect, or another doubt; inactive = no such curve, though single readings can be large; an effect the other way counts as inactive or inconclusive. % is scaled to controls: 0 for no effect and ±100 for the full control effect.

SMILES	PKM2 activator	RORg inh	CtBP-E1A blk	Gal4-VP16 FLuc	Six1-Eya2 inh
COc1ccc(/C=N/NC(=O)c2cc3c(OC)ccc(OC)c3[nH]2)cc1O	nt	-42%	?	?	?
CC(=O)Nc1ccc(S(=O)(=O)NC2=C(N3CCN(C)CC3)C(=O)c3ccccc3C2=O)cc1	nt	13µM*	nt	-30%	-7
COc1ccc(-c2n[nH]c(=S)n2-c2ccc(C)cc2)cc1	-10%	0.89µM*	0	10µM*	-4
CCC(=O)c1ccc(SC(=O)N(C)C)cc1O	-4%	17%	2	23%	1
Cc1oc(C(C)(C)C)cc1C(=O)NCc1ccc2c(c1)OCO2	3%	?	-2	?	0
O=C1C=C(c2ccccc2)C(=O)N1Nc1ccccc1	21%	4.5µM*	0	5µM*	-1
Cc1cc(C)nc(NS(=O)(=O)c2ccc(NC(=O)CSc3nc4ccccc4[nH]3)cc2)n1	17%	23%	-16	4µM*	-23
N#Cc1c2n(c3c(=S)nc[nH]c13)CCCCC2	0%	3.5µM*	1	18µM*	-6
CCN(CC)S(=O)(=O)c1ccc(N2CCCC2)c(NC(=O)c2ccc(N3CCCC3=O)cc2)c1	nt	nt	-11	nt	-9
CCOC(=O)C1=C(C)OC(=CC=Cc2ccccc2)C1=O	nt	nt	2	nt	-18
Cc1cc(OCc2cc(C(=O)N3CCN(C)C(=O)[C@@H]3C)no2)cc(C)c1Cl	nt	-34%	-1	14µM*	-2
COc1ccc(CCN(C)C(=O)c2cc(S(=O)(=O)N3CCCCC3)ccc2Cl)cc1OC	nt	nt	-3	nt	3
O=C(N/N=C/c1cc(Cl)ccc1O)c1ccncc1	-11%	3.2µM*	-95*	?	-92*
O=C(COc1ccc(S(=O)(=O)N2CCOCC2)cc1)Nc1ccccc1Cl	3%	-9%	2	-7%	7
c1ccc(CN2CCN(c3nc(-c4ccccc4)nc(-n4ccnc4)n3)CC2)cc1	0%	14µM*	-27	?	-24
CC(C)C[C@H](NC(=O)CNC(=O)[C@H](CCC(N)=O)NC(=O)[C@H](CC(C)C)NC(=O)[C@H](CC(C)C)NC(=O)[C@H](CCCNC(=N)N)NC(=O)[C@H](CCC(N)=O)NC(=O)[C@H](CC(C)C)NC(=O)[C@H](CCCNC(=N)N)NC(=O)[C@H](C)NC(=O)CNC(=O)[C@H](CCC(=O)O)NC(=O)[C@H](CCCNC(=N)N)NC(=O)[C@H](CC(C)C)NC(=O)[C@H](CCCNC(=N)N)NC(=O)[C@H](CO)NC(=O)[C@H](CC(C)C)NC(=O)[C@H](CCC(=O)O)NC(=O)[C@H](CO)NC(=O)[C@@H](NC(=O)[C@H](Cc1ccccc1)NC(=O)[C@@H](NC(=O)CNC(=O)[C@H](CC(=O)O)NC(=O)[C@H](CO)NC(=O)[C@@H](N)Cc1cnc[nH]1)[C@@H](C)O)[C@@H](C)O)C(=O)N[C@H](C(N)=O)C(C)C	nt	0%	nt	-8%	nt
O=C(Nc1nc2c(s1)CCc1ccccc1-2)c1cccs1	3%	10µM*	-4	-27%	11
COc1ccc(CC(=O)NC(=S)Nc2cccc(C)c2)cc1	nt	nt	5	nt	-5
C/C(=N\NC(=S)Nc1ccc(C)cc1)c1cccc(N)c1	-1%	2.8µM*	-11	13µM*	-9
Fc1cccc(NC(=S)NCc2ccc(Cl)cc2)c1	2%	6.3µM*	12	18µM*	9
c1ccc(-c2cn3nc4c(nc3n2)CCCC4)cc1	-34%	5µM*	12	?	4
Cc1ccccc1OCC(=O)NCC(=O)OCc1ccc(Br)cc1	-3%	1%	-2	5%	15
O=S1(=O)N[C@@H](Cc2ccccc2)COc2cc(N3CCC[C@@H]3CO)ccc21	nt	nt	0	nt	1
CCN1/C(=C2\C(=O)N(C)C(=S)N2C)C=Cc2ccccc21	-20%	-44%	-23	-7%	?
O=S(=O)(NCCSc1ccccn1)c1ccc(Br)cc1	?	8.9µM*	-2	11µM*	0
SMILES	PKM2 activator	RORg inh	CtBP-E1A blk	Gal4-VP16 FLuc	Six1-Eya2 inh
CCCCc1ccc(NC(=O)COc2ccc(C(=O)Nc3ccccc3C)cc2)cc1	-4%	?	nt	11µM*	nt
CC(CNC(=O)CN1C(=O)COc2ccc(S(=O)(=O)N3CCCCC3)cc21)c1ccccc1 (stereo unspecified)	nt	-11%	-8	-9%	8
Fc1cccc(Cn2cc(C(=S)N3CCCCC3)c3ccccc32)c1	-5%	7.1µM*	-29	7.9µM*	?
COc1ccc(CC(=O)NCc2ccc(F)cc2)cc1S(=O)(=O)N1CCOCC1	nt	nt	-3	nt	-2
CCOC(=O)c1ccc(NC(=O)c2nc[nH]c2C(=O)N2CCC(C)CC2)cc1	-1%	10µM*	-4	?	-2
Cc1cc(NC(=O)CSc2ncc(C(=O)O)n2-c2ccc(F)cc2)no1	nt	nt	nt	nt	-1
CC(=O)N[C@@H]1C(O[C@H]2O[C@H](C(=O)O)C(O)[C@H](O)[C@H]2O)[C@H](O)[C@@H](CO)O[C@H]1O[C@@H]1C(C(=O)O)O[C@@H](O[C@H]2[C@H](O)[C@@H](CO)OC(O)[C@@H]2NC(C)=O)[C@H](O)[C@H]1O (stereo partly specified)	nt	-2%	nt	-4%	nt
CCCOc1ccc(N2C(=O)CC(SCCc3nc4ccccc4[nH]3)C2=O)cc1 (stereo unspecified)	6%	-3%	3	-19%	-4
CC(C)(C)NC(=O)CC1C[C@H](C(=O)N2CCCCC2)[C@@]2(C)c3[nH]c4ccccc4c3CCN2C1=O (stereo partly specified)	nt	nt	-22	nt	2
O=C1N(c2ccccc2)C[C@@H]2C[C@@H](c3cc4ccccc4o3)N3CCC[C@@]123	-3%	-90%	-17	?	-3
Cc1cccc(NC(=S)NC(=O)C2CC2)c1	4%	7.9µM*	nt	?	nt
CC(C)C(NC(=O)c1ccccc1)C(=O)NCCc1ccccc1 (stereo unspecified)	5%	-25%	1	-1%	1
Cc1cc(C)n(-c2n[nH]c(C)c2[N+](=O)[O-])n1	3%	0%	-13	4%	1
CCCCCn1c(C(Cc2ccccc2)NC(=O)COC)nc2ccccc21 (stereo unspecified)	3%	32µM*	-15	?	0
CCS(=O)(=O)Nc1ccc(C2=NN(C(=O)c3ccco3)C(c3ccco3)C2)cc1 (stereo unspecified)	nt	nt	-4	nt	-14
Cc1ccc(CN2CCN(Cc3cccc4c3OCO4)CC2CCO)cc1 (stereo unspecified)	-2%	3%	4	-1%	-3
Cn1c(=O)oc2cc(S(=O)(=O)N3CCCC(C(=O)NC4CCCc5ccccc54)C3)ccc21 (stereo unspecified)	2%	?	-4	0.1µM*	-9
COc1ccccc1NC(=S)NNC(=O)c1ccc(Cl)cc1Cl	-9%	13µM*	-9	?	-8
Cc1cccc(NC(=S)NC2CC3C=CC2C3)c1 (stereo unspecified)	-3%	5µM*	-19	11µM*	-1
COC(=O)C1CC1[C@H](NC(=O)c1cccnc1)c1ccccc1 (stereo partly specified)	nt	-24%	nt	1%	nt
COc1cc(CC(=O)OCC(=O)N2CCCCC2)cc(OC)c1OC	nt	11%	5	3%	8
CCC(=O)NC(=S)Nc1ccc(NC(=O)COc2ccc(Cl)cc2Cl)cc1	1%	11µM*	-10	?	-4
O=C(Cc1ccccc1)Nc1cccc([N+](=O)[O-])c1	10%	16%	5	-14%	0
CC(=O)c1sc(NC(=O)CCS(=O)(=O)c2ccccc2)nc1C	-4%	13µM*	-30	?	-20
Cc1onc(-c2ccccc2)c1C(=O)N/N=C/c1c[nH]c2ccccc12	-4%	2.8µM*	6	7.1µM*	-2
